HT1080 IDH1KD tx: toxicity to HT-1080 IDH1 knockdown cells (counter line). 360,000 tested, 2% active. HT-1080 IDH1 knockdown viability, ATP luminescence, 48 h. AID 686971. Potency, µM (top dose mostly 46.1 µM), for the others: at the highest dose activity, negative = toxicity, actives largely listed as cytotoxic;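 note: 0% = DMSO wells and -100% = cell-free medium wells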
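Using the IDH1-knockdown HT-1080 line run in the same batch and compound series as the NT line, viability after 48 h at 37 °C was determined by CellTiter-Glo luminescence and expressed as % activity.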
HepG2 tox: HepG2 cytotoxicity, counter-screen for TGF-b inhibitors; 410,000 tested, 0.76% active; HepG2 CAGA-GFP viability, ATP luminescence, 18 h; AID 588856; Potency, µM (highest dose often 46.1 µM), without a hit: at the top dose activity change, negative = cytotoxicity, most hits filed as cytotoxic
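HepG2 CAGA-GFP cells (1000/well, DMEM with 1% FBS) received compound, then TGF-beta at 500 pg/mL final, and were incubated 18 hours at 37 degrees C. Viability was read by CellTiter-Glo luminescence. Media-only wells were set as complete cell-killing and DMSO as no toxicity.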
TDP1 cell noCPT: qHTS for Inhibitors of human tyrosyl-DNA phosphodiesterase 1 (TDP1): qHTS in cells in absence of CPT | 420,000 tested, 15% active | Potency, µM (highest dose often 46.2 µM), without a hit: top-dose activity change, negative = growth inhibition, most hits filed as inhibitors | DT40 Tdp1-/- hTDP1 cells, no CPT, ATP luminescence, 48 h | AID 686978, 2013; note: % is set by controls: 0 for no effect and ±100 for the full control effect; nearly all actives have a fitted effect of over 55% in size
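Chicken DT40 Tdp1-/- cells stably complemented with human TDP1 were seeded at 400 cells/well with DMSO in place of 20 nM camptothecin. After compound pinning, cells grew at least 48 hr at 37 °C; viability read by CellTiter-Glo luminescence.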
HT1080NT lethal: kills 2HG-producing HT-1080-NT fibrosarcoma cells; Potency, µM (highest dose often 46.1 µM), inactives show at the highest dose activity, negative = less viability, actives largely listed as cytotoxic; 360,000 tested, 1.6% active; HT-1080-NT fibrosarcoma viability, CellTiter-Glo ATP luminescence, 48 h; AID 686970;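 note: NT is the 2HG producing partner of a matched IDH1 knockdown line; 0% = DMSO-treated cells and -100% = media-only wells without cells; nearly all actives have a fitted effect of over 55% in size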
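Fibrosarcoma NT cells, 750 per well in 5% FBS RPMI, were exposed to compound for 48 hours. Viability: CellTiter-Glo luminescence.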
TGFb SMAD3 inh: blocks TGF-b signaling; HepG2 CAGA-GFP TGF-b/SMAD3 reporter, GFP fluorescence, 18 h; TGF-beta stimulated, 500 pg/mL final; Potency, µM (doses to about 46.1 µM), inactives show at the top dose activity, negative = inhibition, hits mostly inhibitors; 410,000 tested, 1.2% active; AID 588855; note: % is set by controls: 0 for no effect and ±100 for the full control effect; nearly all actives have a fitted effect of over 65% in size
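TGF-beta reporter screen: HEPG2 CAGA-GFP, 1% FBS, 500 pg/mL TGF-beta final, 18 h; per-cell GFP summed per well; curves fitted and categorized by class.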
DT40 TDP1 CPT: growth inhibition of DT40 Tdp1-/-;hTDP1 cells with camptothecin (screen for TDP1 inhibitors). chicken DT40 Tdp1-/-;hTDP1 cells + 20 nM CPT, ATP luminescence, 48 h. Potency, µM (titrated, usually from 46.2 µM), for the others: top-dose activity change, negative = growth inhibition, usual class: inhibitors. 420,000 tested, 12% active. AID 686979; note: % is set by controls: 0 for no effect and ±100 for the full control effect; nearly all actives have a fitted effect of over 55% in size
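Chicken DT40 Tdp1-/- cells complemented with human TDP1, 400 cells/well, exposed to compounds plus 20 nM camptothecin for at least 48 h at 37 C; viability read as ATP content by CellTiter-Glo luminescence.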
Active calls of the source: *; [ ] = another dose, or the depositor's remark. Hits are enriched below; roughly 17% of the tested compounds scored in any of these assays. Calls come from the whole dose curve; as a rule, active = well fitted curve in the direction sought with a large enough effect; inconclusive = small, poorly fitted or top-dose-only effect, or another doubt; inactive = no such curve, though single readings can be large; an effect the other way counts as inactive or inconclusive. Potency is the fitted concentration of half-maximal effect.

Screening Cc1cccc(Cn2c(-c3cccc(Br)c3)nc3ccccc32)c1 returned HepG2 tox -25%, TDP1 cell noCPT 16µM*, TGFb SMAD3 inh inconclusive and DT40 TDP1 CPT 18µM*.
For CCCOc1ccc(/C=N/Nc2ccccc2[N+](=O)[O-])c(O)c1 the results were HT1080 IDH1KD tx inconclusive, HepG2 tox -6%, TDP1 cell noCPT 12µM*, HT1080NT lethal -29%, TGFb SMAD3 inh 5% and DT40 TDP1 CPT 10µM*.
`COc1cc(OC)c(NC(=O)C2CCN(S(=O)(=O)c3ccc4c(c3)CC(C)N4C(C)=O)CC2)cc1Cl` (stereo not drawn) gave HT1080 IDH1KD tx -3%, HepG2 tox -54%, TDP1 cell noCPT inconclusive, HT1080NT lethal -3%, TGFb SMAD3 inh -3% and DT40 TDP1 CPT 21µM*.
For COc1ccc([C@H]2CC(=O)C=C(c3cccc(Br)c3)C2)cc1 the results were HT1080 IDH1KD tx -1%, HepG2 tox -7%, TDP1 cell noCPT inconclusive, HT1080NT lethal -5%, TGFb SMAD3 inh inconclusive and DT40 TDP1 CPT inconclusive.
Cc1c(Cl)cccc1NC(=O)[C@@H](NC(=O)c1ccccc1Cl)C(C)C was read as HT1080 IDH1KD tx -5%, HepG2 tox -31%, TDP1 cell noCPT inconclusive, HT1080NT lethal 0%, TGFb SMAD3 inh -22% and DT40 TDP1 CPT -19%.
Screening COc1ccc(CC(=O)NCCc2csc3nc(-c4ccccc4F)nn23)cc1 returned HepG2 tox 3%, TDP1 cell noCPT -20%, TGFb SMAD3 inh -3% and DT40 TDP1 CPT inconclusive.
`COc1cc2c(C#CCCO)c(-c3ccc(C#N)cc3)oc(=O)c2cc1OC` gave HT1080 IDH1KD tx -17%, HepG2 tox -5%, TDP1 cell noCPT inconclusive, HT1080NT lethal -14%, TGFb SMAD3 inh inconclusive and DT40 TDP1 CPT -20%.
CCCSc1nc2cc(OC)c(OC)cc2c(=N)n1CCCN1CCOCC1 was read as HT1080 IDH1KD tx inconclusive, HepG2 tox 2%, TDP1 cell noCPT 23µM*, HT1080NT lethal 15µM*, TGFb SMAD3 inh 15% and DT40 TDP1 CPT 16µM*.
FC(F)(F)c1ccc(C2[C@H]3CN(Cc4cccnc4)[C@H](c4ccccc4)C34CC2(c2cccnc2)C4)cc1 (stereo partly drawn) was read as HT1080 IDH1KD tx inconclusive, HepG2 tox -105%, TDP1 cell noCPT 21µM*, HT1080NT lethal inconclusive, TGFb SMAD3 inh 8.9µM* and DT40 TDP1 CPT 23µM*.
`CCN(C(=O)c1cc2c(s1)-c1c(C)cccc1OC2)c1ccccc1F` gave HepG2 tox -5%, TDP1 cell noCPT 21µM*, TGFb SMAD3 inh inconclusive and DT40 TDP1 CPT 21µM*.
Screening CC(=O)Nc1ccc(C(=O)CSc2nnc(-c3ccccc3)n2-c2ccccc2)cc1 returned HepG2 tox 2% and TGFb SMAD3 inh 2%.
`CCN(CCCNC(=O)Cn1ncc2c([nH]c3ccc(C)cc32)c1=O)Cc1ccccc1` gave HT1080 IDH1KD tx 10%, HepG2 tox -16%, TDP1 cell noCPT 16µM*, HT1080NT lethal 0%, TGFb SMAD3 inh -4% and DT40 TDP1 CPT inconclusive.
CCC(=O)Nc1ccc(S(=O)(=O)Nc2cccc(C)c2)cc1OC was read as HT1080 IDH1KD tx inconclusive, HepG2 tox -10%, TDP1 cell noCPT 12µM*, HT1080NT lethal inconclusive, TGFb SMAD3 inh -4% and DT40 TDP1 CPT inconclusive.

Screening results (PubChem BioAssay)
